# An excerpt weighted towards active compounds, which were near 0.97% of everything screened.
# RecA intein inh: blocks M. tuberculosis RecA intein splicing; P9WHJ3; cell-free RecA intein splicing, fluorescence; inhibition, % (test concentration not listed); 290,000 tested, 0.75% active; AID 2221; in the data active means inhibition above about 30%;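 further: 0% = vehicle wells and 100% = reference inhibitor control wells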
# Rv3671c inh: Rv3671c (M. tuberculosis) protease inhibition. P9WHR9. inhibition, % at 5.96 µM. 320,000 tested, 0.048% active. AID 2606; in the data active means inhibition above about 38%;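 further: extracellular domain of Rv3671c used as enzyme; 0% = enzyme with DMSO and 100% = no enzyme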
# BioA inh: BioA (M. tuberculosis) enzyme inhibition; purified M. tuberculosis BioA enzyme, plate reader; inhibition, % at 9.99 µM; 360,000 tested, 0.096% active; in the data active means inhibition above about 40%
# TcdB inh: TcdB glycohydrolase inhibition | AID 652162 | TcdB glycohydrolase enzymatic assay, plate reader | inhibition, % at 9.99 µM | P18177 | 350,000 tested, 0.24% active; in the data active means inhibition above about 10%
# FadD28 FP inh: blocks FadD28 binding to the bisubstrate probe | 360,000 tested, 0.22% active | inhibition, % at 12.5 µM | fluorescence polarization | AID 588549; in the data active means inhibition above about 8.5%, passing the limit was not always enough
# UGM FP inh: Mtb UDP-galactopyranose mutase inhibition | purified UGM, fluorescence polarization probe displacement | inhibition, % at 10 µM | 320,000 tested, 0.06% active | AID 504406; in the data active means inhibition above about 10%, passing the limit was not always enough
# Target sequence (P9WIQ1 whole entry, looked up): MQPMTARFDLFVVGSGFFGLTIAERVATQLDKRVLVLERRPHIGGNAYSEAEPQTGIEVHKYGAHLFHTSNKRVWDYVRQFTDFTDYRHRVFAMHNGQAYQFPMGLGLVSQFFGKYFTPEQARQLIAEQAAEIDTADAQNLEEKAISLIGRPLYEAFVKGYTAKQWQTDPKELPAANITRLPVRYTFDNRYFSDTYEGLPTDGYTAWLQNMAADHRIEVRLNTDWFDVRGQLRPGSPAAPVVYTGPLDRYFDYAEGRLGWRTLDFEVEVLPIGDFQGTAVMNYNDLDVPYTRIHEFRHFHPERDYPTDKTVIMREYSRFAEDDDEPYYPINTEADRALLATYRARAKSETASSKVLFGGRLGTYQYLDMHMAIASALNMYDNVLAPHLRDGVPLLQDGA
# * marks the source's active call; other numbers are inactive results; / = not tested or not shown.
SMILES,RecA intein inh,Rv3671c inh,BioA inh,TcdB inh,FadD28 FP inh,UGM FP inh
CCOc1ccc(/C=C2\CCCc3c2nc2ccccc2c3C(=O)O)cc1OC,-69,3,-197,/,4,70*
O=C(C[C@H]1CC[C@H](NC(=O)CN2CCOCC2)[C@@H](CO)O1)NC1CCCCC1,/,/,-2,-1,/,/
Cc1ccc(-c2ccc3c(c2)O[C@@H](CN(C)Cc2ccccc2)[C@@H](C)CN([C@@H](C)CO)S3(=O)=O)cc1,/,/,-2,1,/,/
COc1ccc(NC(=S)NNc2ccc(S(=O)(=O)Nc3ccccc3C(=O)O)cc2[N+](=O)[O-])cc1,2,22,/,-4,22*,1
CCCCCCCCCCCCCCCCn1cc[n+](CC(C)=O)c1,/,/,/,/,36*,/
CCOC(=O)CSCC(=O)N1N=C(c2cccs2)CC1c1ccc(F)cc1 (stereo unspecified),32*,7,/,0,-3,1
C[C@H](NC(=O)C[C@H]1CC[C@@H](NC(=O)Nc2ccc3c(c2)OCO3)[C@@H](CO)O1)c1ccccc1,/,/,1,-1,/,/
CCN1[C@@H]2Cn3c(ccc(C4=CCCCC4)c3=O)[C@H]1[C@@H](C(=O)NC1Cc3ccccc3C1)[C@@H]2CO,/,/,/,-1,/,/
c1ccc2[nH]c3cc4ncnc4cc3nc2c1,60*,-11,/,2,0,9
CN1C(=O)c2cc(NC(=O)c3ccc(Cl)cc3)ccc2OC[C@@H]2O[C@@H](CC(=O)NCc3cccc(F)c3)CC[C@@H]21,/,/,-2,0,/,/
COc1ccc(S(=O)(=O)N(C)C[C@H]2OCCCC[C@@H](C)Oc3ccc(NS(=O)(=O)c4ccccc4)cc3C(=O)N([C@@H](C)CO)C[C@H]2C)cc1,/,/,-2,-2,/,/
O=C(c1ccccc1)c1coc2ccc(O)c(Cl)c12,13,0,0,12*,-2,0
O=C(C[C@@H]1C=C[C@H](NC(=O)Cc2ccccn2)[C@H](CO)O1)NCCc1ccccc1,/,/,/,-1,/,/
CC(C)NC(=O)N(C)C[C@H]1Oc2cc(C#Cc3cccc(F)c3)ccc2S(=O)(=O)N([C@H](C)CO)C[C@H]1C,/,/,-7,0,/,/
CCCNC(=O)c1cc2c3ccccc3n(C)c2s1,0,-15,/,/,0,3
CCOC(=O)Cc1c(C)c2c(C)nn(-c3ccccc3)c2oc1=O,5,-2,-1,/,0,0
O=C(Oc1cccnc1)c1ccco1,1,3,0,/,-1,-2
CN(C)c1ccc(Cl)c(NC(N)=S)c1,/,/,0,27*,-4,/
O=C(NCC[C@@H]1CC[C@@H](NC(=O)c2ccc3c(c2)OCO3)[C@H](CO)O1)Nc1ccc(Cl)cc1,/,/,0,-3,/,/
O=C(NC[C@H]1CC[C@H]2[C@H](CN2C(=O)CN2CCOCC2)O1)NC1CCCCC1,/,/,/,0,/,/
CC(=O)Nc1ccc(S(=O)(=O)Nc2nc3ccccc3nc2-n2ccc(=NC(=O)c3ccc(F)cc3)cc2)cc1,-3,-1,-5,16*,-2,1
Cc1ccc(N/N=C/c2c(O)n(-c3ccccc3)c(=O)[nH]c2=O)cc1,-2,-2,0,14*,-1,3
O=C(COC(=O)c1ccc([N+](=O)[O-])o1)NC1CCCC1,/,-11,-2,1,-1,21*
O=C(Nc1ccc(N2CCN(c3ccc(O)cc3)CC2)cc1)Oc1ccccc1,-3,-5,-3,-1,-1,0
CN(C)C(=O)c1cccc(-c2ccc3c(c2)[C@@H]2[C@@H](CCN2C(=O)c2cccnc2)[C@@H](CO)N3)c1,/,/,18,/,/,/
SMILES,RecA intein inh,Rv3671c inh,BioA inh,TcdB inh,FadD28 FP inh,UGM FP inh
O=C1C(Cl)=C(NCC2CCCO2)C(=O)N1c1ccccc1 (stereo unspecified),33*,4,-2,/,-2,1
Nc1ccc2nc3c(=O)n(C4CCCCC4)c(=O)[nH]c3nc2c1,-188,7,/,1,0,36*
O=C(NN1C(=O)/C(=C/c2ccc(O)cc2)SC1=S)c1cccc(O)c1,7,-55,-26,1,19*,-16
Cn1nc(C(=O)Nc2cc(Cl)ccc2N2CCCC2)c2ccccc2c1=O,/,-13,0,1,-3,17*
Cc1ccc(NCC(=O)N/N=C/c2ccc(OC(=O)c3ccco3)cc2)cc1,8,19,13,-1,-3,-2
COc1ccc(CN(C)C[C@@H]2Oc3ccc(NS(=O)(=O)c4cccs4)cc3C(=O)N([C@@H](C)CO)C[C@@H]2C)cc1,/,/,/,0,/,/
COc1ccc(-c2cc(N)n(S(=O)(=O)c3c(F)c(F)c(F)c(F)c3F)n2)cc1OC,97*,-26,-2,0,-6,-1
C=CCOc1ccc(/C=C2\SC(=S)N(C(C(=O)O)c3ccccc3)C2=O)cc1 (stereo unspecified),29,/,/,1,14*,/

# Screening results deposited in PubChem BioAssay by several laboratories.
